Rows were chosen to be rich in hits. Some 6.7% of all compounds tested hit in one or more screens of this group.
C diff growth: blocks growth of Clostridium difficile; Clostridium difficile clinical isolate growth, OD600, 24 h; hits give low values; growth activity, negative = inhibition, % at 16 µg/mL (by protocol); hit rate 0.25% among 86,000; AID 1259249;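 active means mean growth activity at or below -80% and every replicate also at or below -80%; inconclusive means mean at or below -80% but some replicate above -80%; inactive means mean growth activity above -80%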
T cruzi growth-1: blocks T. cruzi growth in NIH3T3 culture; T. cruzi beta-gal in NIH3T3, GalScreen luminescence, 90 h; inhibition, % at 8.34 µM; hit rate 5.9% among 77,000; AID 624255;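 active means mean inhibition above about 93%, with at least 55% of replicates each passing it, limit read from the data, passing the limit was not always enough; inconclusive means only one of those two conditions holds; inactive means neither condition holds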
Pf Dd2 inh: inhibitors of Plasmodium falciparum Dd2 growth; P. falciparum Dd2 growth, SYBR Green, 72 h; hits give low values; activity change, % at 10 µM; hit rate 2.3% among 94,000; AID 1159554; in the data active means activity change below about -80%; inconclusive means no clear call, values can overlap the other calls
T cruzi growth-2: inhibitors of T. cruzi proliferation | shares compounds with T cruzi growth-1 | T. cruzi beta-gal in NIH3T3, GalScreen luminescence, 90 h | inhibition, % at 8.35 µM | hit rate 72% among 5,600 | AID 651739;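 active means mean replicate inhibition above about 95% and at least 55% of replicates individually reaching it, limit read from the data; inconclusive means only one of the two criteria is met; inactive means neither criterion is met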
T cruzi growth-3: blocks T. cruzi growth in NIH3T3 host cells; inhibition, % at 2.09 µM; shares compounds with T cruzi growth-1; hit rate 21% among 5,600; T. cruzi beta-gal in NIH3T3, GalScreen luminescence, 90 h; AID 651740;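 active means mean inhibition above about 95%, with at least 55% of replicates also reaching it, limit read from the data; inconclusive means meets just one of the two conditions; inactive means meets neither condition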
NIH3T3 tox: kills mouse NIH/3T3 fibroblasts. shares compounds with T cruzi growth-1. NIH/3T3 viability, CellTiter-Glo ATP luminescence, 90 h. cytotoxicity (signal decrease), % at 8.35 µM. hit rate 14% among 5,600;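 active means mean signal decrease across replicates above about 35% based on untreated-well scatter, with enough replicates individually passing, limit read from the data; inconclusive means no rule stated though some were filed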
3T3 cytotox 2: cytotoxicity in mouse NIH/3T3 fibroblasts; hit rate 56% among 5,600; shares compounds with T cruzi growth-1; AID 651744; NIH/3T3 viability, CellTiter-Glo ATP luminescence, 90 h; inhibition, % at 24.9 µM;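 active means mean loss of cell viability signal at or above a set limit, and enough replicates individually reaching it; inconclusive means meets only the mean limit or only the replicate share; inactive means meets neither condition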
Numbers stand for hits; . = inactive; ? = inconclusive; / = no result shown.

SMILES | C diff growth | T cruzi growth-1 | Pf Dd2 inh | T cruzi growth-2 | T cruzi growth-3 | NIH3T3 tox | 3T3 cytotox 2
CC(C)NC(=O)Nc1cccc2c1O[C@H](CN(C)C(=O)Nc1ccc(F)cc1)[C@@H](C)CN([C@H](C)CO)C2=O | . | / | . | / | / | / | /
C[C@H](CO)N1C[C@H](C)[C@@H](CN(C)Cc2ccccc2)OCCCC[C@H](C)Oc2ccc(NS(=O)(=O)c3ccccc3)cc2C1=O | / | . | . | / | / | / | /
C[C@@H]1CN([C@H](C)CO)C(=O)Cc2cc(NC(=O)Cc3cn(C)c4ccccc34)ccc2O[C@H]1CN(C)Cc1ccc(C(=O)Nc2ccccc2N)cc1 | . | ? | . | . | . | . | .
Cc1ccccc1-c1ccc([C@H]2[C@@H](CO)N3CCCCN(C(=O)CN4CCOCC4)C[C@@H]23)cc1 | . | ? | . | . | . | . | .
CC(C)NC(=O)N(C)C[C@@H]1Oc2ccc(NC(=O)C3CCCCC3)cc2C(=O)N([C@@H](C)CO)C[C@@H]1C | . | . | . | / | / | / | /
C[C@@H]1CCCCO[C@H](CN(C)S(=O)(=O)c2cn(C)cn2)[C@@H](C)CN([C@H](C)CO)C(=O)c2cc(NC(=O)Nc3ccc(C(F)(F)F)cc3)ccc2O1 | . | . | . | / | / | / | /
C[C@@H]1CN([C@H](C)CO)C(=O)c2cccc(NC(=O)c3ccncc3)c2O[C@H]1CN(C)Cc1ccc(-c2ccccc2)cc1 | . | 107 | . | . | . | 50 | 41
Cc1ccc(S(=O)(=O)Nc2ccc3c(c2)C(=O)N([C@@H](C)CO)C[C@@H](C)[C@H](CN(C)C(=O)C2CCCCC2)OCCCC[C@@H](C)O3)cc1 | . | . | . | / | / | / | /
CC(C)C#Cc1ccc2c(c1)O[C@H](CN(C)C(=O)c1cccc(F)c1)[C@@H](C)CN([C@@H](C)CO)S2(=O)=O | . | 101 | . | 103 | . | . | 34
C[C@H]1CN([C@@H](C)CO)S(=O)(=O)c2ccc(C#CCN(C)C)cc2O[C@H]1CN(C)Cc1ccccc1F | . | 100.0 | . | 95.6 | . | . | 34.1
CC=Cc1ccc2n(c1=O)C[C@@H]1[C@@H](CO)[C@H](C(=O)NCCCN(C)C)[C@H]2N1C(=O)c1ccccc1 (mixture of isomers) | . | / | . | / | / | / | /
COC(=O)C[C@@H]1C[C@@H]2c3cc(NC(=O)Nc4ccccc4)ccc3O[C@@H]2[C@@H](CO)O1 | . | . | . | / | / | / | /
CC(C)C(=O)Nc1ccc2c(c1)C(=O)N(C)[C@@H]1CC[C@H](CC(=O)NCC3CC3)O[C@@H]1CO2 | . | . | . | / | / | / | /
C[C@@H]1CN([C@@H](C)CO)S(=O)(=O)c2ccc(C#C[C@@H](C)O)cc2O[C@H]1CN(C)Cc1ccncc1 | . | 102 | . | 101 | . | . | 27
CC(C)c1cn(CC[C@@H]2CC[C@H](NC(=O)c3cccc(F)c3)[C@@H](CO)O2)nn1 | / | . | . | / | / | / | /
O=S(=O)(c1ccc(F)cc1)N1CCCCN2[C@H](CO)[C@@H](c3ccc(-c4ccccc4F)cc3)[C@H]2C1 | . | . | . | / | / | / | /
CS(=O)(=O)N1[C@H](C(=O)NCC2CC2)[C@@H](CO)[C@@H]2Cn3c(ccc(-c4ccccc4F)c3=O)[C@@H]21 | . | / | . | / | / | / | /
COc1ccc(NC(=O)N(C)C[C@@H]2OCCCC[C@@H](C)Oc3ccc(NC(=O)c4ccccc4)cc3C(=O)N([C@H](C)CO)C[C@H]2C)cc1 | . | . | . | / | / | / | /
C[C@H]1CN([C@@H](C)CO)C(=O)c2cc(-c3cccc(C#N)c3)cnc2O[C@@H]1CN(C)C(=O)C1CCC1 | . | . | . | / | / | / | /
Cc1ccc(S(=O)(=O)N(C)C[C@H]2OCCCC[C@H](C)Oc3ccc(NS(=O)(=O)c4ccccc4)cc3C(=O)N([C@@H](C)CO)C[C@@H]2C)cc1 | . | 122 | . | 105 | . | . | .
COc1ccc(NC(=O)Nc2cccc3c2O[C@@H](CN(C)Cc2ccc(Cl)c(Cl)c2)[C@@H](C)CN([C@H](C)CO)C3=O)cc1 | . | ? | . | 110.6 | . | . | 37.6
CCCC#Cc1ccc([C@@H]2[C@@H](C#N)N(C(=O)C3CCC3)[C@@H]2CO)cc1 | . | 99 | . | 99 | . | . | 33
COc1ccc(NC(=O)Nc2ccc3c(c2)C(=O)N([C@@H](C)CO)C[C@@H](C)[C@@H](CN(C)S(=O)(=O)c2ccc(OC)cc2)OCCCC[C@H](C)O3)cc1 | . | . | . | / | / | / | /
C[C@@H]1CN([C@@H](C)CO)S(=O)(=O)c2ccc(-c3ccc(F)cc3)cc2O[C@H]1CN(C)C(=O)Nc1ccc(F)cc1 | / | ? | . | . | . | . | 55.7
CC(C)NC(=O)NC[C@@H]1[C@H](c2ccccc2)[C@H](CO)N1C(=O)c1ccccc1 | . | . | . | / | / | / | /
SMILES | C diff growth | T cruzi growth-1 | Pf Dd2 inh | T cruzi growth-2 | T cruzi growth-3 | NIH3T3 tox | 3T3 cytotox 2
C[C@@H](NC(=O)C[C@@H]1C=C[C@H](NC(=O)Nc2ccc3c(c2)OCO3)[C@H](CO)O1)c1ccccc1 | / | . | . | / | / | / | /
COc1ccccc1-c1cnc2c(c1)C(=O)N([C@H](C)CO)C[C@@H](C)[C@@H](CN(C)Cc1cccc(F)c1)O2 | . | . | . | / | / | / | /
C[C@H]1CN([C@@H](C)CO)C(=O)c2cccc(NC(=O)C3CCOCC3)c2O[C@H]1CN(C)Cc1ccc(C(=O)Nc2ccccc2N)cc1 | . | . | . | / | / | / | /
C[C@@H]1CN([C@@H](C)CO)C(=O)c2cccc(NS(=O)(=O)c3cn(C)cn3)c2O[C@H]1CN(C)CC1CCCCC1 | . | . | . | / | / | / | /
CCCN(C)C[C@@H]1OCCCC[C@H](C)Oc2ccc(NC(=O)Nc3ccc(C(F)(F)F)cc3)cc2C(=O)N([C@H](C)CO)C[C@@H]1C | . | . | . | / | / | / | /
CO[C@H]1CN(C)C(=O)c2cc(NC(C)=O)ccc2OC[C@H](C)N(Cc2cc(F)ccc2F)C[C@H]1C | / | . | . | / | / | / | /
Cc1noc(C)c1S(=O)(=O)Nc1ccc2c(c1)C(=O)N([C@H](C)CO)C[C@H](C)[C@H](CN(C)Cc1ccc(C(F)(F)F)cc1)OCCCC[C@@H](C)O2 | / | ? | . | 106 | . | . | ?
C[C@@H]1CN([C@H](C)CO)C(=O)c2cc(NC(=O)Nc3ccc(C(F)(F)F)cc3)ccc2O[C@H]1CN(C)S(=O)(=O)c1cccs1 | . | . | . | / | / | / | /
COc1ccccc1C#Cc1ccc([C@H]2[C@H]3CN(C(=O)C4CC4)CCCCN3[C@H]2CO)cc1 | . | 101 | . | 100 | . | . | 48
Cc1ccc(S(=O)(=O)NCC[C@@H]2CC[C@@H](NC(=O)C3CCOCC3)[C@H](CO)O2)cc1 | . | . | . | / | / | / | /
COc1ccccc1S(=O)(=O)N(C)C[C@H]1Oc2cc(C#CCC(C)C)ccc2S(=O)(=O)N([C@@H](C)CO)C[C@H]1C | . | 113.2 | . | 95.2 | 108.0 | . | 80.6
O=C(Nc1ccccc1)N1CCCCN2[C@H](CO)[C@H](c3ccc(C4=CCCCC4)cc3)[C@@H]2C1 | . | ? | . | 115 | . | . | 94
O=C(Cc1ccncc1)NCC[C@@H]1CC[C@@H](NC(=O)Nc2ccc(F)cc2)[C@H](CO)O1 | . | . | . | / | / | / | /
C[C@@H]1CCCCO[C@@H](CN(C)S(=O)(=O)c2cccs2)[C@H](C)CN([C@H](C)CO)C(=O)c2cc(NS(=O)(=O)c3cn(C)cn3)ccc2O1 | . | / | . | / | / | / | /
C[C@@H]1CN([C@@H](C)CO)C(=O)c2cc(NC(=O)NC3CCCCC3)ccc2O[C@@H]1CN(C)S(=O)(=O)c1cn(C)cn1 | . | . | . | / | / | / | /
CCCC#Cc1ccc2c(c1)O[C@@H](CN(C)Cc1ccccn1)[C@H](C)CN([C@@H](C)CO)S2(=O)=O | . | 107 | / | 96 | . | 64 | 93

From PubChem
